# Bioassay records: PubChem, Broad Institute
# Pf Dd2 inh – inhibitors of Plasmodium falciparum Dd2 growth; P. falciparum Dd2 growth, SYBR Green, 72 h; stronger effect = lower value; activity change, % at 10 µM; hit rate 2.3% among 94,000; AID 1159554; in the data active = activity change below about -80%; inconclusive = no clear call, values can overlap the other calls
# C diff growth – inhibitors of Clostridium difficile growth | Clostridium difficile clinical isolate growth, OD600, 24 h; stronger effect = lower value | growth activity, negative = inhibition, % at 16 µg/mL (by protocol) | hit rate 0.25% among 86,000 | AID 1259249;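 active = mean growth activity at or below -80% and every replicate also at or below -80%; inconclusive = mean at or below -80% but some replicate above -80%; inactive = mean growth activity above -80%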
# Tcruzi prolif – blocks T. cruzi growth in NIH3T3 culture | hit rate 5.9% among 77,000 | T. cruzi beta-gal in NIH3T3, GalScreen luminescence, 90 h | inhibition, % at 8.34 µM;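 active = mean inhibition above about 93%, with at least 55% of replicates each passing it, limit read from the data, passing the limit was not always enough; inconclusive = only one of those two conditions holds; inactive = neither condition holds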
# Numbers stand for hits; – = inactive; ? = inconclusive; · = no result given. Hits are enriched below; roughly 6.8% of the tested compounds scored in any of these assays.
SMILES,Pf Dd2 inh,C diff growth,Tcruzi prolif
C[C@H]1CCCCO[C@@H](CN(C)CC2CCCCC2)[C@@H](C)CN([C@@H](C)CO)C(=O)c2cc(NC(=O)Nc3ccc(C(F)(F)F)cc3)ccc2O1,-81.7,–,–
Cc1ccc(S(=O)(=O)N(C)C[C@@H]2Oc3ccc(NS(=O)(=O)c4ccc(Cl)cc4)cc3CC(=O)N([C@@H](C)CO)C[C@@H]2C)cc1,-81,–,–
C[C@@H]1CN([C@@H](C)CO)C(=O)Cc2cc(NC(=O)CCCN(C)C)ccc2O[C@@H]1CN(C)CC1CCCCC1,–,–,–
C[C@H]1CCCCO[C@H](CN(C)C(=O)Nc2ccccc2)[C@@H](C)CN([C@@H](C)CO)C(=O)c2cc(NC(=O)Nc3ccc(C(F)(F)F)cc3)ccc2O1,–,–,·
O=S(=O)(N[C@@H]1CC[C@H](CCn2cc(C3CC3)nn2)O[C@@H]1CO)c1ccc(F)cc1,–,·,–
C[C@@H]1CN([C@H](C)CO)C(=O)Cc2cc(NS(=O)(=O)c3ccc(F)cc3)ccc2O[C@@H]1CN(C)Cc1ccccc1,–,–,–
CCCC(=O)N1CC2(C1)CN(Cc1ccc(Cl)cc1)[C@@H](CO)c1[nH]c3cc(OC)ccc3c12,-92,–,·
COCC(=O)N1C[C@H](C)[C@@H](OC)CN(C)C(=O)c2cc(NC(=O)C3CCC3)ccc2OC[C@H]1C,–,–,–
O=C(C[C@@H]1C=C[C@@H](NC(=O)Nc2ccc(F)cc2)[C@@H](CO)O1)NCc1cccc(F)c1,·,–,·
OC[C@H]1[C@@H](c2ccc(-c3ccccc3F)cc2)[C@@H]2CN(Cc3cccnc3)CCCCN12,–,–,–
CO[C@@H]1CN(C)C(=O)c2ccc(NS(=O)(=O)c3ccc(F)cc3)cc2OC[C@@H](C)NC[C@@H]1C,–,–,–
C[C@H]1CN([C@@H](C)CO)C(=O)c2cccc(NS(=O)(=O)c3ccc(F)cc3)c2O[C@H]1CN(C)Cc1ccc(Cl)c(Cl)c1,-81.6,–,–
COc1ccc2c3c([nH]c2c1)[C@H](CO)N(CC1CC1)CC31CN(C(=O)c2ccccc2)C1,-82.5,–,·
COCC#Cc1ccc2c(c1)O[C@H](CN(C)Cc1ccccc1F)[C@H](C)CN([C@H](C)CO)S2(=O)=O,–,–,–
C[C@@H]1CCCCO[C@H](CN(C)Cc2ccccc2)[C@H](C)CN([C@@H](C)CO)C(=O)c2cc(NS(C)(=O)=O)ccc2O1,–,–,–
COc1ccc(NC(=O)N(C)C[C@H]2OCCCC[C@H](C)Oc3ccc(NS(=O)(=O)c4ccc(C)cc4)cc3C(=O)N([C@@H](C)CO)C[C@@H]2C)cc1,–,·,–
COc1ccccc1NC(=O)N1C[C@@H](C)[C@H](OC)CN(C)C(=O)c2ccc(NC(=O)c3ccccn3)cc2OC[C@H]1C,–,–,–
C[C@@H](O)C#Cc1ccc([C@H]2[C@H]3CN(S(=O)(=O)Cc4ccccc4)CCCCN3[C@H]2CO)cc1,–,–,–
C[C@@H]1CCCCO[C@H](CN(C)C(=O)Nc2cccc3ccccc23)[C@@H](C)CN([C@@H](C)CO)C(=O)c2cc(NC(=O)Nc3ccc(C(F)(F)F)cc3)ccc2O1,-80.7,–,–
C/C=C/c1cnc2c(c1)C(=O)N([C@H](C)CO)C[C@H](C)[C@H](CN(C)Cc1ccc3c(c1)OCO3)O2,–,–,·
C[C@@H]1CN([C@@H](C)CO)C(=O)c2cccc(N(C)C)c2O[C@H]1CN(C)Cc1ccc(C(F)(F)F)cc1,–,–,–
N#Cc1cccc(-c2ccc([C@@H]3[C@H]4CN(C(=O)Nc5cccc(F)c5)CCCCN4[C@H]3CO)cc2)c1,–,–,–
C[C@@H]1CCCCO[C@@H](CN(C)S(=O)(=O)c2cccs2)[C@@H](C)CN([C@@H](C)CO)C(=O)c2cc(NC(=O)Nc3ccc(C(F)(F)F)cc3)ccc2O1,-87.1,–,–
C[C@@H]1CN([C@H](C)CO)S(=O)(=O)c2ccc(-c3ccncc3)cc2O[C@H]1CN(C)Cc1cccnc1,–,–,–
Cc1cccc(S(=O)(=O)N2CCCCN3[C@H](CO)[C@H](c4ccc(C#CC5CC5)cc4)[C@@H]3C2)c1,–,–,–
SMILES,Pf Dd2 inh,C diff growth,Tcruzi prolif
CN1c2ccc(C3=CCCCC3)cc2[C@@H]2[C@@H](CCN2C(=O)C2CC2)[C@@H]1CO,–,–,·
C[C@@H]1CCCCO[C@@H](CN(C)C(=O)C2CCCCC2)[C@H](C)CN([C@@H](C)CO)C(=O)c2cc(NC(=O)c3ccccc3)ccc2O1,–,–,–
C[C@@H]1CN([C@H](C)CO)C(=O)c2c(c3ccccc3n2C)-c2ccccc2CO[C@H]1CN(C)Cc1ccc(Cl)c(Cl)c1,-89,–,·
COC(=O)C[C@H]1CC[C@@H]2[C@@H](COc3ccc(NC(=O)C4CC4)cc3C(=O)N2C)O1,–,–,–
C[C@H](CO)N1C[C@H](C)[C@@H](CN(C)S(=O)(=O)c2ccc(Cl)cc2)Oc2ccc(NC(=O)CCCN(C)C)cc2C1=O,–,–,–
C[C@@H]1CCCCO[C@H](CN(C)Cc2ccc(C(F)(F)F)cc2)[C@@H](C)CN([C@@H](C)CO)C(=O)c2cc(NC(=O)CCCN(C)C)ccc2O1,-88.2,–,–
COc1ccc2c3c([nH]c2c1)[C@@H](CO)N(C(=O)Nc1ccc(F)cc1)CC31CCN(C(=O)Cc2ccncc2)CC1,–,–,·
